Assay [1] deals with TTR (gene 7276). Nature of the assay: CCTE_GLTED_hTTR_0.125uM: CCTE's human Transthyretin (hTTR) Inhibition Assay, with 0.125uM TTR, Great Lakes Toxicology and Ecology Division (GLTED) Lab (AID 2284431).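 Also: hits lower the fluorescence signal relative to DMSO baseline.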 A digest of the protocol: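 Activity is defined as decreased ANSA fluorescence (ex 380, em 475) from human transthyretin, 0.125uM, following 2-hour chemical exposure in a cell-free setup, with DMSO as baseline.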

A short description of assay [2]: CCTE_Padilla_ZF_Score.Any: CCTE's 144 Hour Post-fertilization zebrafish Assay Score for Any Mortality or Malformation, Padilla Lab (AID 2284416). A digest of the protocol: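 Wild-type zebrafish embryos with chorions, one per well in 10% Hanks' from 6–8 hpf, dosed in sealed plates at 26 C, 14:10 h light:dark; rinsed at 5 dpf; blinded scoring at 6 dpf for death or malformation, versus DMSO.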

Active and inactive are the calls of the source. The calls were made as follows: active = hit-call score of the fitted dose curve at least 0.9, where 1 is the maximum; inactive = score below 0.9.

Take `O=C(O)Cc1cc(I)c(Oc2cc(I)c(O)c(I)c2)c(I)c1`: the concentration at half-maximal activity (AC50) in assay [1] was 10.4 nM (active). Same read-out and setting: for `NC(=O)N1C(=O)C(C(=O)c2cc(Cl)cs2)c2cc(F)c(Cl)cc21` (stereo not given) the value was 48.1 nM (active); for `CCCCCCCCCCCCc1ccccc1S(=O)(=O)O`, 890 nM (active); for `ClC1=C(Cl)C(Cl)(Cl)C(Cl)=C1Cl`, 7090 nM (active). For `OCCC(F)(F)C(F)(F)C(F)(F)C(F)(F)C(F)(F)C(F)(F)C(F)(F)C(F)(F)F`, the call in assay [2] was inactive.

The record behind these values is PubChem BioAssay (EPA / NIEHS).
